The panel holds about 83,000 compounds, 20% with a hit somewhere; the sample as a whole holds those more often.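 The endpoint reported here, percent growth, reads 100 for growth as untreated, 0 for no net growth and -100 for all cells dead.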 Values without a mark were called inactive. Calls of active or inactive are those of the source. Rule for the calls: active = growth percent below 10; inactive = the rest.
Legend:
Assay in all cases: NCI-60 one-dose screen, 48 h (100 = growth as untreated, 0 = no growth, -100 = all killed)
Conditions in all cases: 10 µM unless noted
[1] = system: HCT-15 colon
[2] = system: HT29 colon
[3] = system: SNB-75 CNS
[4] = system: SNB-19 CNS
[5] = system: U251 CNS
[6] = system: PC-3 prostate
[7] = system: SK-MEL-5 melanoma
[8] = system: UACC-62 melanoma
[9] = system: LOX IMVI melanoma
[10] = system: SK-MEL-28 melanoma
[11] = system: SK-MEL-2 melanoma
[12] = system: EKVX NSCLC
[13] = system: SN12C renal
[14] = system: UO-31 renal
[15] = system: TK-10 renal
[16] = system: ACHN renal
[17] = system: CAKI-1 renal
[18] = system: A498 renal
[19] = system: CCRF-CEM leukemia
[20] = system: MOLT-4 leukemia

Structure (SMILES)	growth [1]	growth [2]	growth [3]	growth [4]	growth [5]	growth [6]	growth [7]	growth [8]	growth [9]	growth [10]	growth [11]	growth [12]	growth [13]	growth [14]	growth [15]	growth [16]	growth [17]	growth [18]	growth [19]	growth [20]
C=CN(C(=O)N1CCN(c2cc3c(cc2F)c(=O)c(C(=O)O)cn3C2CC2)CC1)c1nc(-c2ccc(Cl)cc2)cs1	24.6%	40.2%	80%	59.5%	23.6%	40.3%	81.9%	60.3%	28.6%	62%	86.5%	81.8%	54.5%	55.9%	83.6%	70.5%	2.83% (active)	56%	33.5%	58.2%
C/C(=C(\c1ccc(OCCN2CCCCCC2)cc1)c1ccc(OC(=O)c2ccccc2)cc1)c1ccc(Cl)cc1	7.21% (active)	1.67% (active)	73.7%	57.9%	29.8%	33.8%	55.6%	28.4%	-38.9% (active)	51.7%	63%	68.6%	47.1%	26.7%	70.4%	77.1%	49.5%	86.9%	16%	8.86% (active)
N#Cc1ccccc1-c1ccc(CN2C(=O)S/C(=C\c3ccc(Br)cc3)C2=O)cc1	98.7%	104%	82.8%	93.5%	96.4%	99.9%	98.7%	88.7%	101%	108%	102%	87.8%	91.6%	91%	110%	104%	85.4%	107%	100%	106%
O=C(NC1CCC(Br)CC1)C1CCCC(S(=O)(=O)NC2CCCCC2)C1 (stereo not given)	18.8% [25 µM]	28.7% [25 µM]	27.4% [25 µM]	26.8% [25 µM]	18.5% [25 µM]	4.26% [25 µM] (active)	-68% [25 µM] (active)	9.41% [25 µM] (active)	15.8% [25 µM]	24.7% [25 µM]	17.9% [25 µM]	-19.3% [25 µM] (active)	22.2% [25 µM]	8.5% [25 µM] (active)	18.4% [25 µM]	15.9% [25 µM]	13.5% [25 µM]	-5.7% [25 µM] (active)	18.3% [25 µM]	7.81% [25 µM] (active)
CCCCn1c(NC(C)=O)c(S(=O)(=O)c2ccccc2)c2nc3ccccc3nc21	101%	124%	89.8%	98.7%	103%	96%	100%	97.8%	101%	122%	121%	95.5%	103%	92%	99.7%	106%	104%	87.3%	77.7%	82.5%
COc1ccc(C2CC(n3ccnc3)c3cc(OC)c(OC)c(OC)c32)cc1O (stereo not given)	59.9%	102%	90.2%	93.7%	80.4%	60.7%	53.1%	65.5%	86.4%	78.3%	89.6%	101%	104%	79.9%	101%	86.4%	74.5%	88.3%	90.9%	90%
CCOC(=O)C1=C(c2ccccc2)N=C2N(c3ccccc3)N=C(C(C)=O)N2C1c1ccc(F)cc1 (stereo not given)	90.8%	109%	89.4%	95.4%	103%	89.4%	97.6%	89.5%	102%	105%	112%	97%	94.3%	84.3%	104%	96.7%	91.8%	70.4%	95.9%	101%
